Test results: PMC7862700, “An all-to-all approach to the identification of sequence-specific readers for epigenetic DNA modifications on cytosine”

Tests used:
Experiment in all cases: DAPPL (digital affinity profiling via proximity ligation, sequencing); 10 mM Tris-HCl pH 7.5, 50 mM NaCl, 1 mM DTT, 4% glycerol, room temperature, 30 min; GST-TFs on glutathione beads, 16-mer random dsDNA library, 0.1% formaldehyde crosslink after washing; high values mean tight binding
Settings in all cases: protein: recombinant; tags: N-terminal GST; dsDNA, one strand shown
[1] = molecular target: T1, FLI1 (Homo sapiens, UniProt Q01543 1-452)
T1 sequence: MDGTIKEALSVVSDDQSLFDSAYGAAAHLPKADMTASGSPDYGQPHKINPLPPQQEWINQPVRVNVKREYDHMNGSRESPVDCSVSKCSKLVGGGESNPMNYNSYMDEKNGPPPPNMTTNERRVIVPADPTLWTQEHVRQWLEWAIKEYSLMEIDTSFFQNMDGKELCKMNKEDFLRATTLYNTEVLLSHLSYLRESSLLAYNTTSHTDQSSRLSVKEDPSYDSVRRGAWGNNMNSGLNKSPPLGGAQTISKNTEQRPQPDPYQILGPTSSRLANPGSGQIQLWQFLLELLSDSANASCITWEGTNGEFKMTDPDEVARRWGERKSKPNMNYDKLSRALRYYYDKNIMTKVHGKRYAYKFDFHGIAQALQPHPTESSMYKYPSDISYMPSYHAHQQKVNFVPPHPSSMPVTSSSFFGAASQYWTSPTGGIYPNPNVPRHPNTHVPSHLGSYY
Procedure, shortened: (§1)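 Yeast served to express human transcription factors as GST fusions, which were then captured on glutathione beads and labelled with DNA barcodes. Pooled with a tag-only sample, they were incubated with 200 nmole of a 16-mer random double-stranded DNA library for 30 min at room temperature in Tris/NaCl/DTT/glycerol buffer, washed, crosslinked with 0.1% formaldehyde, ligated by proximity, amplified by PCR and sequenced. Dividing each hexamer's read frequency for a factor by its frequency for the tag-only sample gives the binding signal.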

[2] = molecular target: T2, ELK1 (Homo sapiens, UniProt P19419 1-428)
T2 sequence: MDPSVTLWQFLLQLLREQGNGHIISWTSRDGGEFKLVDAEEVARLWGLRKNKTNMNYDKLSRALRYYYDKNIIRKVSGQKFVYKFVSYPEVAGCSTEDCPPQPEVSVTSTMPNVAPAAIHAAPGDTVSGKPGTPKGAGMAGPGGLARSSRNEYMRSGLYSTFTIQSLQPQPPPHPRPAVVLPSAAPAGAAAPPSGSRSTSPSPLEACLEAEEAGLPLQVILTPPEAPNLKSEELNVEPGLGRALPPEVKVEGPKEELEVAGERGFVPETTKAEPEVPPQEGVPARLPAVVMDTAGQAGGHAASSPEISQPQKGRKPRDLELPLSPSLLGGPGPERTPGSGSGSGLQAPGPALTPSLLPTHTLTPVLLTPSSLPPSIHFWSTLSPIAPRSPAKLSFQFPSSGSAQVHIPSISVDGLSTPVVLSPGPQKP
Procedure, shortened: as §1

[3] = molecular target: T3, GABPA (Homo sapiens, UniProt Q06546 1-454)
T3 sequence: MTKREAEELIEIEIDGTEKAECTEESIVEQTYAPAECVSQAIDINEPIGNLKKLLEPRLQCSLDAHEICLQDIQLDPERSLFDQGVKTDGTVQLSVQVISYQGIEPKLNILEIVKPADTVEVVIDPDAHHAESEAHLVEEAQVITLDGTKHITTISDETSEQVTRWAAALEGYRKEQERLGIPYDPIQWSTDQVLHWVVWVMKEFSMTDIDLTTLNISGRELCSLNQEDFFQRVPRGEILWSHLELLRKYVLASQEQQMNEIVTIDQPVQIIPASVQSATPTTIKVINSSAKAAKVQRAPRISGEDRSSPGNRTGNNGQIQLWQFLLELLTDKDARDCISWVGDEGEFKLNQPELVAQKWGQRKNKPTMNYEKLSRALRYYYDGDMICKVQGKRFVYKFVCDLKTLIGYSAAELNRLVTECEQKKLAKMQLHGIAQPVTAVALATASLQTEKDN
Procedure, shortened: as §1

[4] = molecular target: T4, ERG (Homo sapiens, UniProt P11308 1-479)
T4 sequence: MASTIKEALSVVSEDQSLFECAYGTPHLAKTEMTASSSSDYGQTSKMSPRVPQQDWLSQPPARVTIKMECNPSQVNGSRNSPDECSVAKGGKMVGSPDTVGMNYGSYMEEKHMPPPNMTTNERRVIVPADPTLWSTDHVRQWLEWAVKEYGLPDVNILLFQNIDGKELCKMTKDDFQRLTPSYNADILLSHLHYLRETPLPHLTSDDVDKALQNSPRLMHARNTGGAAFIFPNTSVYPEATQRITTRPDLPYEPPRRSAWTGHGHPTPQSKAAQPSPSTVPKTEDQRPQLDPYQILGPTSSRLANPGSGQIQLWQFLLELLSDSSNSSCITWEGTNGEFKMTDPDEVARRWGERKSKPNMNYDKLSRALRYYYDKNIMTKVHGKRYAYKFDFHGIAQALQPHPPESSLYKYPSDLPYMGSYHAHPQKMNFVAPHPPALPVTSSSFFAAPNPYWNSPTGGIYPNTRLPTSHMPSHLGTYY
Procedure, shortened: as §1

[5] = molecular target: ELF1 (Homo sapiens, UniProt P32519 1-619)
Procedure, shortened: as §1

[6] = molecular target: T5, EHF (Homo sapiens, UniProt Q9NZC4 1-300)
T5 sequence: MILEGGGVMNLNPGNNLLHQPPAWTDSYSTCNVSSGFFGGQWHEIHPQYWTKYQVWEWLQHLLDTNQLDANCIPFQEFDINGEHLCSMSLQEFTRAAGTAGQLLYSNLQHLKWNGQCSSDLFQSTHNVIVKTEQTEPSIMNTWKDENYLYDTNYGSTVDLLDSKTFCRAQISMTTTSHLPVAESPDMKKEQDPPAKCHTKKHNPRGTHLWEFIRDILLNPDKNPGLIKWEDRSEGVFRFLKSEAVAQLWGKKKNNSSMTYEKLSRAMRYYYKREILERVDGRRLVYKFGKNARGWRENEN
Procedure, shortened: as §1

[7] = molecular target: T6, SPIC (Homo sapiens, UniProt Q8N5J4 1-248)
T6 sequence: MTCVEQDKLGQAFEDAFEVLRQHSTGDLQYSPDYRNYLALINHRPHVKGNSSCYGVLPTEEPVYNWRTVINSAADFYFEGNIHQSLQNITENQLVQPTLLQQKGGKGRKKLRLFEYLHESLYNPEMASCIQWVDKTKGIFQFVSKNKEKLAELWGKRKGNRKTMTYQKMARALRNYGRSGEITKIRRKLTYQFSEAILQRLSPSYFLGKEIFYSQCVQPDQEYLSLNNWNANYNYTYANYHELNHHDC
Procedure, shortened: as §1

[8] = molecular target: ELF4 (Homo sapiens, UniProt Q99607 1-663)
Procedure, shortened: as §1

[9] = molecular target: T7, ETV2 (Homo sapiens, UniProt O00321 1-342)
T7 sequence: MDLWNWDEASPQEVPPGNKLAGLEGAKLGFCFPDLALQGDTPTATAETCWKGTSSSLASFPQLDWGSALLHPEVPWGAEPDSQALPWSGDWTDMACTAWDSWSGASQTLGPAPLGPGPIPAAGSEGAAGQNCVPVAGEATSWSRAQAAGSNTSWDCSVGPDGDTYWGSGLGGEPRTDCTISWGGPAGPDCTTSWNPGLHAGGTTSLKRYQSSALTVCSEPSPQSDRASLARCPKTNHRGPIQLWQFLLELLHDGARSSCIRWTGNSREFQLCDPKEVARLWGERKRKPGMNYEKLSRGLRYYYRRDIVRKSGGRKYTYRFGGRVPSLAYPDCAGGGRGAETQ
Procedure, shortened: as §1

[10] = molecular target: T8, ELF3 (Homo sapiens, UniProt P78545 1-371)
T8 sequence: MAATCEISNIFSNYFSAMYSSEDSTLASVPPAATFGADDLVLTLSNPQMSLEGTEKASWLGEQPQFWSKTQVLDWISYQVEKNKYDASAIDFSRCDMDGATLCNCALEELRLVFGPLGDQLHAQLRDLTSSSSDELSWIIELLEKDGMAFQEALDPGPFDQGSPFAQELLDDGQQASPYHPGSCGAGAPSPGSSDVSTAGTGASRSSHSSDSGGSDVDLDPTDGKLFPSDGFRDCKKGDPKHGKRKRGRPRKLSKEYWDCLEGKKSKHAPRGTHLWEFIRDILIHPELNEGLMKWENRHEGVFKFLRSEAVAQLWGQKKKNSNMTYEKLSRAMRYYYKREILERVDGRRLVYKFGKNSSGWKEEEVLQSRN
Procedure, shortened: as §1

[11] = molecular target: ETV1 (Homo sapiens, UniProt P50549 1-477)
Procedure, shortened: as §1

[12] = molecular target: T9, ERF (Homo sapiens, UniProt P50548 1-548)
T9 sequence: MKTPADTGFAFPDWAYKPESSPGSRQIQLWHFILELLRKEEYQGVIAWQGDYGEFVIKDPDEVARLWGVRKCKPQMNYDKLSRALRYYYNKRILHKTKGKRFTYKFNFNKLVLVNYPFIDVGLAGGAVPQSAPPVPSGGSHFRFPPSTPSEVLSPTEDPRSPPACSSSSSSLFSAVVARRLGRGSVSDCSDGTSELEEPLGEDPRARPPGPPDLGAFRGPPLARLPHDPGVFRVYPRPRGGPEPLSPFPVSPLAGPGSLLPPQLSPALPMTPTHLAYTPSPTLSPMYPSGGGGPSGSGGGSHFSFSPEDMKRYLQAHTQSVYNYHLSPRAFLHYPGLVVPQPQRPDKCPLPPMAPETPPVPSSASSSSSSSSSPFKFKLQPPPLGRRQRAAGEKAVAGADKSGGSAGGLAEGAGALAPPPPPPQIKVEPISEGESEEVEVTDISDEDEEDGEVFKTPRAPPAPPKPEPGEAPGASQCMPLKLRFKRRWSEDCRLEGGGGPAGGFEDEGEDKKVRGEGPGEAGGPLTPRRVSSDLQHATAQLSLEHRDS
Procedure, shortened: as §1

[13] = molecular target: T10, ETV3L (Homo sapiens, UniProt Q6ZN32 1-361)
T10 sequence: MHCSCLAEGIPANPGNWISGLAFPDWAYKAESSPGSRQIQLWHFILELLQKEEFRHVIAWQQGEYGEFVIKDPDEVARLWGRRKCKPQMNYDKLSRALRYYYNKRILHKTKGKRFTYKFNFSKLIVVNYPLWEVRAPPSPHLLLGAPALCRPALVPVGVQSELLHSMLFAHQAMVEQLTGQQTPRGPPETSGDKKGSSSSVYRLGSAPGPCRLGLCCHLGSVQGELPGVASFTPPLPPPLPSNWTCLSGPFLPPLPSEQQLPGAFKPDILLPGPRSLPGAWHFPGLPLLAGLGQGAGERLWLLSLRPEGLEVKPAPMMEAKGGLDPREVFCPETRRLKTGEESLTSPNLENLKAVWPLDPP
Procedure, shortened: as §1

[14] = molecular target: T11, ETV7 (Homo sapiens, UniProt Q9Y603 1-341)
T11 sequence: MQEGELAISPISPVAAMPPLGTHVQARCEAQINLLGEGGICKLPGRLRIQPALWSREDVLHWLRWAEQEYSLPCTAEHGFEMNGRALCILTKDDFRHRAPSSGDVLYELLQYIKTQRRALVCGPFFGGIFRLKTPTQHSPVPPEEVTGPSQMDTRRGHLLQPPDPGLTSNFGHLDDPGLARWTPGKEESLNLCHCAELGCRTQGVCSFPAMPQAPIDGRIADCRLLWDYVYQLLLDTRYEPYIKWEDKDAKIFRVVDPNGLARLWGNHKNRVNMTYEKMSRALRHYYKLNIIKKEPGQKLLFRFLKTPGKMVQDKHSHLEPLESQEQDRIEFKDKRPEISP
Procedure, shortened: as §1

[15] = molecular target: ETV6 (Homo sapiens, UniProt P41212 1-452)
Procedure, shortened: as §1

ETV1, sequence (P50549 whole entry): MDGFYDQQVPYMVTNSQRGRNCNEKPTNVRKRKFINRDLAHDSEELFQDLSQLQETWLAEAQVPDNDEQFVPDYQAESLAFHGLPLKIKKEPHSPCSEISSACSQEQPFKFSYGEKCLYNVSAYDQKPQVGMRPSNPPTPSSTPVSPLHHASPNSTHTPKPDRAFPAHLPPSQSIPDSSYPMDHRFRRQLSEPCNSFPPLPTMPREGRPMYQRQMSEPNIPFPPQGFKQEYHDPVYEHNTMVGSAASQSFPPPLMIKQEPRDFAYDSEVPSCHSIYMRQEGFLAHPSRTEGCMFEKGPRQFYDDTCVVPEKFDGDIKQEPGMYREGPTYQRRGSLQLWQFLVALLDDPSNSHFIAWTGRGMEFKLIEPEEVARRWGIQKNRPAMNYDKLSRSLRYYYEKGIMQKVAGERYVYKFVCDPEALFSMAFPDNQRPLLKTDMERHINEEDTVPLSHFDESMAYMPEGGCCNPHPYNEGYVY
ELF1, sequence (P32519 whole entry): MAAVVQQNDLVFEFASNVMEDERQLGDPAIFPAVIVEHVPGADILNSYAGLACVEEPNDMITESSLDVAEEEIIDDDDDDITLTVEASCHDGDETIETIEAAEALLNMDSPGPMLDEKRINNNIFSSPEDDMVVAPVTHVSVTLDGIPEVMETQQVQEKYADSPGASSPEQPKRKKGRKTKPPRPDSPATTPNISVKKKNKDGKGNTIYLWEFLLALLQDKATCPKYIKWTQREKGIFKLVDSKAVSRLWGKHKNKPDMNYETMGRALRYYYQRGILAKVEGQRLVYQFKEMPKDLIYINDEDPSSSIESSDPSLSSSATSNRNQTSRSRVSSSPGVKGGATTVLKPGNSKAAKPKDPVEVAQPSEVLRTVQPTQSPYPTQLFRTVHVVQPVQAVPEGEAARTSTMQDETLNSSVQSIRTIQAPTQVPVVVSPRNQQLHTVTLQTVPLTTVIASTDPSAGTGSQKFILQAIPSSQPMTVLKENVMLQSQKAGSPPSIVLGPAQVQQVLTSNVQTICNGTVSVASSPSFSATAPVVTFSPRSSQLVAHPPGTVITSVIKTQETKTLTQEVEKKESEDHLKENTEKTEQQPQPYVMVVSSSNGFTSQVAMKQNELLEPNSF
ETV6, sequence (P41212 whole entry): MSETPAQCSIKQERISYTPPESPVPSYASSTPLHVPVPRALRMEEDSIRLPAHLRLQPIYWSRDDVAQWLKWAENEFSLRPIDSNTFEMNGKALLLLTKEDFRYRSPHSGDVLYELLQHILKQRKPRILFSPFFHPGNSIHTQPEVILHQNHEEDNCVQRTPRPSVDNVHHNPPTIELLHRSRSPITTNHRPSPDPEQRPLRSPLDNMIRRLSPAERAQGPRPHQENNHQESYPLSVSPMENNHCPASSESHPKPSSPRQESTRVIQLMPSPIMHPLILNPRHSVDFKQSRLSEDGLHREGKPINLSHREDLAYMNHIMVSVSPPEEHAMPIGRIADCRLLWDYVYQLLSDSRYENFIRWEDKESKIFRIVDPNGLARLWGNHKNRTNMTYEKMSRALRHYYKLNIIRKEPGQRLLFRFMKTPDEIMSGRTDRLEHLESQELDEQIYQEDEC
ELF4, sequence (Q99607 whole entry): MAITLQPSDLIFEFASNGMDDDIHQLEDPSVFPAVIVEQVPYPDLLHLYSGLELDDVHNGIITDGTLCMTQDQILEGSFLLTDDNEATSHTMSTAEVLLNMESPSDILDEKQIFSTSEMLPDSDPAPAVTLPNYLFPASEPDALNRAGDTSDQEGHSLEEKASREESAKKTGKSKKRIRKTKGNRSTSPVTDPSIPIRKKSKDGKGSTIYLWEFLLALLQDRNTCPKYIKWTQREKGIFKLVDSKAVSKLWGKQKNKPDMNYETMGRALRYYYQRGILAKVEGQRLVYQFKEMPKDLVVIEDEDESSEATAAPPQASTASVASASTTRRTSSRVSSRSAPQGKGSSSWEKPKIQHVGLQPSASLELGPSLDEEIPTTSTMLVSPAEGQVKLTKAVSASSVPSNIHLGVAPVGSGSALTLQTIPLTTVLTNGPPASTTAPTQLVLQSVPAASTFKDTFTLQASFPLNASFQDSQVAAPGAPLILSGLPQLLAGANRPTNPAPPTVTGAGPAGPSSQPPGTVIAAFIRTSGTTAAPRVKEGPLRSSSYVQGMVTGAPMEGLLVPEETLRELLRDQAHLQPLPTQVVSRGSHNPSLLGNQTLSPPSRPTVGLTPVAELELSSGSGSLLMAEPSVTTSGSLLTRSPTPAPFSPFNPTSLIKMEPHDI

Sequence: CACACC
- binding signal [1]: 1.07 fold enrichment (6-mer frequency, TF over GST control)
- binding signal [2]: 1.07 fold enrichment (6-mer frequency, TF over GST control)
- binding signal [3]: 1.01 fold enrichment (6-mer frequency, TF over GST control)
- binding signal [4]: 1.04 fold enrichment (6-mer frequency, TF over GST control)
- binding signal [5]: 1.02 fold enrichment (6-mer frequency, TF over GST control)
- binding signal [6]: 1.04 fold enrichment (6-mer frequency, TF over GST control)
- binding signal [7]: 1.09 fold enrichment (6-mer frequency, TF over GST control)
- binding signal [8]: 1.06 fold enrichment (6-mer frequency, TF over GST control)
- binding signal [9]: 1.03 fold enrichment (6-mer frequency, TF over GST control)
- binding signal [10]: 1.02 fold enrichment (6-mer frequency, TF over GST control)
- binding signal [11]: 1.14 fold enrichment (6-mer frequency, TF over GST control)
- binding signal [12]: 1.02 fold enrichment (6-mer frequency, TF over GST control)
- binding signal [13]: 1.02 fold enrichment (6-mer frequency, TF over GST control)
- binding signal [14]: 1.01 fold enrichment (6-mer frequency, TF over GST control)
- binding signal [15]: 1.01 fold enrichment (6-mer frequency, TF over GST control)
